Calls of active or inactive are those of the source. The calls were made as follows: active = hit-call score of the fitted dose curve at least 0.9, where 1 is the maximum; inactive = score below 0.9.

What all share (conditions): mRNA level, 48 h; actives raise or lower the signal
Read-out in experiment [1]: Early growth response protein 1 (EGR1) transcription factor, EGR1 (gene 1958)
Nature of the experiment: LTEA_HepaRG_EGR1: Life Technologies and Expression Analysis (LTEA) Assay for Early growth response protein 1 (EGR1) transcription factor using HepaRG (AID 2283490). Summed up:
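Differentiated human HepaRG cells in serum-free induction medium were exposed in duplicate for 48 h to eight concentrations (top 100 uM, half-log steps) in 0.5% DMSO. EGR1 mRNA was quantified by qRT-PCR, normalized to ACTB, GAPDH and POLR2A, and fitted bidirectionally versus DMSO.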

Read-out in experiment [2]: Ezrin (EZR), EZR (gene 7430)
Nature of the experiment: LTEA_HepaRG_EZR: Life Technologies and Expression Analysis (LTEA) Assay for Ezrin (EZR) using HepaRG (AID 2283491). Summed up: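 Gain or loss of EZR mRNA is scored relative to 0.5% DMSO in human HepaRG cultures treated 48 h with test chemicals in duplicate, eight half-log concentrations from 100 uM.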

Read-out in experiment [3]: Cytochrome P450 3A7 (Homo sapiens) (UniProt P24462)
Nature of the experiment: LTEA_HepaRG_CYP3A7: Life Technologies and Expression Analysis (LTEA) Assay for CYP3A7 using HepaRG (AID 2283492). The method, boiled down:
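Cells were thawed, plated, cultured 48 h, then treated for a further 48 h with chemicals (eight-point half-log series from 100 uM, 0.5% DMSO). RNA was isolated and CYP3A7 expression quantified by qRT-PCR normalised to ACTB, GAPDH and POLR2A.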

Read-out in a further experiment: CYP3A5 (gene 1577)
Nature of the experiment: LTEA_HepaRG_CYP3A5: Life Technologies and Expression Analysis (LTEA) Assay for CYP3A5 using HepaRG (AID 2283493). Summed up:
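mRNA induction or loss of CYP3A5 assessed in HepaRG after 48 h dosing, 100 uM top concentration, duplicate wells; TaqMan qRT-PCR with ACTB, GAPDH, POLR2A normalization; 0.5% DMSO as negative control.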

Read-out in experiment [4]: Fatty Acid-Binding Protein 1 (FABP1), FABP1 (gene 2168)
Nature of the experiment: LTEA_HepaRG_FABP1: Life Technologies and Expression Analysis (LTEA) Assay for Fatty Acid-Binding Protein 1 (FABP1) using HepaRG (AID 2283494). The method, boiled down:
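Differentiated human HepaRG cells were exposed in duplicate for 48 h in serum-free induction medium to 8-point half-log concentration series topping at 100 uM in 0.5% DMSO. FABP1 mRNA measured by TaqMan qRT-PCR, normalized to ACTB/GAPDH/POLR2A; bidirectional fit versus DMSO.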

Read-out in experiment [5]: Cytochrome P450 4A22 (Homo sapiens) (UniProt Q5TCH4)
Nature of the experiment: LTEA_HepaRG_CYP4A22: Life Technologies and Expression Analysis (LTEA) Assay for Cytochrome P450 4A22 (CYP4A22) using HepaRG (AID 2283495). The method, boiled down:
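Cryopreserved HepaRG cells, plated and cultured 48 h, then switched to serum-free induction medium and treated 48 h (duplicates, up to 100 uM, half-log steps, 0.5% DMSO). Expression change of CYP4A22 was fitted bidirectionally against vehicle.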

Read-out in experiment [6]: Glutathione S-Transferase (GSTA2), GSTA2 (gene 2939)
Nature of the experiment: LTEA_HepaRG_GSTA2: Life Technologies and Expression Analysis (LTEA) Assay for Glutathione S-Transferase (GSTA2) using HepaRG (AID 2283497). The method, boiled down: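 Human HepaRG cells, plated 48 h, then exposed in serum-free induction medium for 48 h to eight half-log concentrations up to 100 uM in 0.5% DMSO, duplicate. GSTA2 mRNA by qRT-PCR, normalized to ACTB/GAPDH/POLR2A; bidirectional fit versus DMSO.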

Read-out in experiment [7]: Glutamate-cysteine ligase catalytic (GCLC), GCLC (gene 2729)
Nature of the experiment: LTEA_HepaRG_GCLC: Life Technologies and Expression Analysis (LTEA) Assay for Glutamate-cysteine ligase catalytic (GCLC) using HepaRG (AID 2283498). Summed up:
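Differentiated human HepaRG cells, plated 48 h then switched to serum-free induction medium, were exposed in duplicate for 48 h to 8 half-log concentrations topping at 100 uM in 0.5% DMSO. GCLC mRNA was quantified by qRT-PCR against ACTB, GAPDH and POLR2A.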

Read-out in experiment [8]: growth arrest and DNA damage 45 (GADD45G), GADD45G (gene 10912)
Nature of the experiment: LTEA_HepaRG_GADD45G: Life Technologies and Expression Analysis (LTEA) Assay for growth arrest and DNA damage 45 (GADD45G) using HepaRG (AID 2283499). Summed up: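 Human hepatic HepaRG line treated 48 h with chemicals (eight concentrations, half-log steps from 100 uM); transcript induction or repression of GADD45G scored by qRT-PCR versus DMSO vehicle.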

Read-out in experiment [9]: Glutamate-cysteine ligase regulatory (GCLM), GCLM (gene 2730)
Nature of the experiment: LTEA_HepaRG_GCLM: Life Technologies and Expression Analysis (LTEA) Assay for Glutamate-cysteine ligase regulatory (GCLM) using HepaRG (AID 2283500). Summed up: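 Human liver HepaRG cultures receive test chemicals for 48 hours at up to 100 uM in 0.5% DMSO. GCLM expression is measured by qRT-PCR and analysed for increases or decreases against vehicle.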

Read-out in experiment [10]: Glutathione S-transferase M3 (GSTM3), GSTM3 (gene 2947)
Nature of the experiment: LTEA_HepaRG_GSTM3: Life Technologies and Expression Analysis (LTEA) Assay for Glutathione S-transferase M3 (GSTM3) using HepaRG (AID 2283501). The method, boiled down: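 Changes in GSTM3 expression, an oxidative-stress marker, were scored by bidirectional curve fitting against 0.5% DMSO vehicle. Human HepaRG cultures received chemicals for 48 h in duplicate, highest concentration 100 uM with half-log dilutions.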

Read-out in experiment [11]: Heat shock 70 kDa protein 1 (HSPA1A), gene 3303
Nature of the experiment: LTEA_HepaRG_HSPA1A: Life Technologies and Expression Analysis (LTEA) Assay for Heat shock 70 kDa protein 1 (HSPA1A) using HepaRG (AID 2283502). The method, boiled down: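 HSPA1A induction in human HepaRG liver cells is measured after 48 h of chemical treatment (100 uM maximum, 0.5% DMSO vehicle). Expression comes from qRT-PCR normalized to endogenous controls.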

Read-out in experiment [12]: Hypoxia-inducible factor 1-alpha (Homo sapiens) (UniProt Q16665)
Nature of the experiment: LTEA_HepaRG_HIF1A: Life Technologies and Expression Analysis (LTEA) Assay for Hypoxia-inducible factor 1 (HIF1A) Trancription factor using HepaRG (AID 2283503). The method, boiled down:
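HepaRG, 48 h exposure, 8-pt half-log series from 100 uM, 0.5% DMSO vehicle, duplicates. Readout: HIF1A transcript by qRT-PCR (Fluidigm array), housekeeping-normalised. Bidirectional curve fit vs DMSO baseline.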

Read-out in experiment [13]: 3-Hydroxy-3-Methylglutaryl-CoA Synthase 2 (HMGCS2), HMGCS2 (gene 3158)
Nature of the experiment: LTEA_HepaRG_HMGCS2: Life Technologies and Expression Analysis (LTEA) Assay for 3-Hydroxy-3-Methylglutaryl-CoA Synthase 2 (HMGCS2) using HepaRG (AID 2283504). Summed up: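 Expression of HMGCS2 in human HepaRG liver cells is measured by qRT-PCR 48 h after dosing (highest 100 uM, half-log series, 0.5% DMSO). Values come from bidirectional concentration-response fitting with DMSO as baseline.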

Read-out in experiment [14]: Insulin Like Growth Factor 1 (IGF1), IGF1 (gene 3479)
Nature of the experiment: LTEA_HepaRG_IGF1: Life Technologies and Expression Analysis (LTEA) Assay for Insulin Like Growth Factor 1 (IGF1) using HepaRG (AID 2283506). The method, boiled down:
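Using human HepaRG liver cells, IGF1 transcript induction or suppression is measured 48 h after dosing across eight concentrations capped at 100 uM. Values derive from bidirectional concentration-response fitting with DMSO as baseline.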

Read-out in experiment [15]: Intercellular Adhesion Molecule 1 (ICAM1), ICAM1 (gene 3383)
Nature of the experiment: LTEA_HepaRG_ICAM1: Life Technologies and Expression Analysis (LTEA) Assay for Intercellular Adhesion Molecule 1 (ICAM1) using HepaRG (AID 2283507). The method, boiled down:
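Gain or loss of transcript in HepaRG hepatic cells is quantified by qRT-PCR after 48 h chemical exposure (up to 100 uM, half-log steps), with DMSO as baseline.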

Read-out in experiment [16]: Insulin-like growth factor-binding protein 1 (IGFBP1), IGFBP1 (gene 3484)
Nature of the experiment: LTEA_HepaRG_IGFBP1: Life Technologies and Expression Analysis (LTEA) Assay for Insulin-like growth factor-binding protein 1 (IGFBP1) using HepaRG (AID 2283508). Summed up:
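mRNA induction or loss was quantified by qRT-PCR after 48 h chemical exposure of human HepaRG cells, with 0.5% DMSO as vehicle and baseline. Concentration-response over eight points up to 100 uM.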

Read-out in experiment [17]: Interleukin 6 (IL6), IL6 (gene 3569)
Nature of the experiment: LTEA_HepaRG_IL6: Life Technologies and Expression Analysis (LTEA) Assay for Interleukin 6 (IL6) using HepaRG (AID 2283509). The method, boiled down: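 Differentiated human HepaRG cells, plated 48 h then switched to serum-free induction medium, were exposed in duplicate for 48 h to eight half-log concentrations up to 100 uM in 0.5% DMSO. IL6 mRNA measured by qRT-PCR, normalized to ACTB/GAPDH/POLR2A.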

Read-out in experiment [18]: Cytochrome P450 7A1 (Homo sapiens) (UniProt P22680)
Nature of the experiment: LTEA_HepaRG_CYP7A1: Life Technologies and Expression Analysis (LTEA) Assay for Cytochrome P450 7A1 (CYP7A1) using HepaRG (AID 2283496). The method, boiled down:
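Gene expression endpoint in human HepaRG liver cells treated for 48 h with test chemicals (up to 100 uM, 0.5% DMSO). Values come from bidirectional concentration-response fitting versus DMSO.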

Sequence of Hypoxia-inducible factor 1-alpha (Homo sapiens) (Q16665 whole entry, looked up): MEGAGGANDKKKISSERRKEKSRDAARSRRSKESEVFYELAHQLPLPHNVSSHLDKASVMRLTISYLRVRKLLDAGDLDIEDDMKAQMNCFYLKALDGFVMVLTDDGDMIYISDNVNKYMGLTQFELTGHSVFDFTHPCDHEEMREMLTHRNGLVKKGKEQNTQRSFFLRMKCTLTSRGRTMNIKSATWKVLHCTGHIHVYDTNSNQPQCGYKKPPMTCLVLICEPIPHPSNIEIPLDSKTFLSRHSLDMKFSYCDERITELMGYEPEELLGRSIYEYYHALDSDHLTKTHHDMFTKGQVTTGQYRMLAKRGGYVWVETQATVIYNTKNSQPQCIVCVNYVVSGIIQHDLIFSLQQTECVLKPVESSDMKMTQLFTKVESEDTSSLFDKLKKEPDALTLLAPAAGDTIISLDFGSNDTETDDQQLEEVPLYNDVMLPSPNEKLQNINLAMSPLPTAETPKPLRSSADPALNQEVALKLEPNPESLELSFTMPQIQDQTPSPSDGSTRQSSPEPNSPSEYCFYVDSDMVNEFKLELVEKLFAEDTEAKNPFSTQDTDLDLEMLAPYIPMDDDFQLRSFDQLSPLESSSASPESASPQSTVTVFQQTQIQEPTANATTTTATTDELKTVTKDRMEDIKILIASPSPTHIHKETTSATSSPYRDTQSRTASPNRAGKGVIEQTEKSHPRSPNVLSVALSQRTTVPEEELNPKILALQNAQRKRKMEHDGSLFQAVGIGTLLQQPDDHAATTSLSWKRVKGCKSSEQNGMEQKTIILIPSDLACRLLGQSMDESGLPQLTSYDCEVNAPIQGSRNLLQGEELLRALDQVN
Sequence of Cytochrome P450 3A7 (Homo sapiens) (P24462 whole entry, looked up): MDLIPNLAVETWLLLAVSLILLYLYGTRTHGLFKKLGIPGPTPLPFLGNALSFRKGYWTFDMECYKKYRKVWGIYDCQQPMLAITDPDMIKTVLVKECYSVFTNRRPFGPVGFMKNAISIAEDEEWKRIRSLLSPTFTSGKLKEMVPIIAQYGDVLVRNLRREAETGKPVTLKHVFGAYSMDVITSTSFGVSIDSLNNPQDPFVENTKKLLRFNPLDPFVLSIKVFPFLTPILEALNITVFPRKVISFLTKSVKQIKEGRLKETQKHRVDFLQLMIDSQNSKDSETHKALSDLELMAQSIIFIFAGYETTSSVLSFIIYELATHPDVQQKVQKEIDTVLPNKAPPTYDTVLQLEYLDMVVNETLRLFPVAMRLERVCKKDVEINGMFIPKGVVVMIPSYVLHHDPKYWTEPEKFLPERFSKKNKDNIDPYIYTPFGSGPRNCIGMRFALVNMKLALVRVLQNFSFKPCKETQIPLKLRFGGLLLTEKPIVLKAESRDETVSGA

One may read the AC50 as the concentration giving half of the maximal activity seen. With `CCCCCCCCOC(=O)c1cc(O)c(O)c(O)c1`, the compound was classed as inactive (in experiment [1]; in experiment [2]; in experiment [3]; in the experiment with CYP3A5 (gene 1577); in experiment [4]; in experiment [5]). In addition, the call in [6], in [7], in experiment [8], in experiment [9], in experiment [10] and in [11] was inactive. Also, the result in experiment [12], in experiment [13], in experiment [14], in experiment [15] and in experiment [16] was inactive. Also, the half-maximal activity concentration (AC50) in [17] is 50 µM (active).

With `O=C(O)c1ccccc1C(=O)OCc1ccccc1`, the call (in experiment [1]; in experiment [2]; in [3]; in the experiment with CYP3A5 (gene 1577); in experiment [18]; in experiment [6]) was inactive. For the same compound, the outcome in experiment [7], in [9], in [10], in experiment [11], in experiment [12] and in [13] was inactive. In addition, the compound was called inactive in [14], in experiment [15], in [16] and in [17]. In addition, the AC50 in experiment [4] is 28.1 µM (active); in experiment [5], 23.4 µM (active); in experiment [8], 5.56 µM (active).

On to `CCCCCCCCCC(=O)O`, for which the outcome (in [1]; in experiment [2]; in [3]; with CYP3A5 (gene 1577); in [4]; in experiment [5]) was inactive. Also, the compound was called inactive in experiment [18], in [7], in experiment [8], in experiment [9], in [10] and in [11]. Also, the outcome in experiment [12], in experiment [13], in [14], in experiment [15], in [16] and in [17] was inactive.

The values are drawn from PubChem BioAssay (EPA / NIEHS).
